# Assay results reported in ChEMBL document CHEMBL1961873, “Compounds: GSK PKIS; Assays: Nanosyn kinase panel” (2012).
# Tests used:
# [1] = molecular target: Ribosomal protein S6 kinase alpha-3 (Homo sapiens) (UniProt P51812); conditions: at 0.1 µM
# [2] = molecular target: Ribosomal protein S6 kinase alpha-3 (Homo sapiens) (UniProt P51812); conditions: at 1 µM
# [3] = molecular target: Ribosomal protein S6 kinase alpha-2 (Homo sapiens) (UniProt Q15349); conditions: at 0.1 µM
# [4] = molecular target: Ribosomal protein S6 kinase alpha-2 (Homo sapiens) (UniProt Q15349); conditions: at 1 µM
# [5] = molecular target: Ribosomal protein S6 kinase alpha-6 (Homo sapiens) (UniProt Q9UK32); conditions: at 0.1 µM
# [6] = molecular target: Ribosomal protein S6 kinase alpha-6 (Homo sapiens) (UniProt Q9UK32); conditions: at 1 µM
# [7] = molecular target: Serine/threonine-protein kinase Sgk1 (Homo sapiens) (UniProt O00141); conditions: at 0.1 µM
# [8] = molecular target: Serine/threonine-protein kinase Sgk1 (Homo sapiens) (UniProt O00141); conditions: at 1 µM
# [9] = molecular target: Serine/threonine-protein kinase Sgk2 (Homo sapiens) (UniProt Q9HBY8); conditions: at 0.1 µM
# [10] = molecular target: Serine/threonine-protein kinase Sgk2 (Homo sapiens) (UniProt Q9HBY8); conditions: at 1 µM
# [11] = molecular target: Serine/threonine-protein kinase Sgk3 (Homo sapiens) (UniProt Q96BR1); conditions: at 0.1 µM
# [12] = molecular target: Serine/threonine-protein kinase Sgk3 (Homo sapiens) (UniProt Q96BR1); conditions: at 1 µM
# [13] = molecular target: 5'-AMP-activated protein kinase catalytic subunit alpha-1 (Homo sapiens) (UniProt Q13131); conditions: at 0.1 µM
# [14] = molecular target: 5'-AMP-activated protein kinase catalytic subunit alpha-1 (Homo sapiens) (UniProt Q13131); conditions: at 1 µM
# [15] = molecular target: 5'-AMP-activated protein kinase catalytic subunit alpha-2 (Homo sapiens) (UniProt P54646); conditions: at 0.1 µM
# [16] = molecular target: 5'-AMP-activated protein kinase catalytic subunit alpha-2 (Homo sapiens) (UniProt P54646); conditions: at 1 µM
# [17] = molecular target: NUAK family SNF1-like kinase 1 (Homo sapiens) (UniProt O60285); conditions: at 0.1 µM
# [18] = molecular target: NUAK family SNF1-like kinase 1 (Homo sapiens) (UniProt O60285); conditions: at 1 µM
# [19] = molecular target: Serine/threonine-protein kinase BRSK1 (Homo sapiens) (UniProt Q8TDC3); conditions: at 0.1 µM
# [20] = molecular target: Serine/threonine-protein kinase BRSK1 (Homo sapiens) (UniProt Q8TDC3); conditions: at 1 µM
# [21] = molecular target: Serine/threonine-protein kinase BRSK2 (Homo sapiens) (UniProt Q8IWQ3); conditions: at 0.1 µM
# [22] = molecular target: Serine/threonine-protein kinase BRSK2 (Homo sapiens) (UniProt Q8IWQ3); conditions: at 1 µM
# [23] = molecular target: Calcium/calmodulin-dependent protein kinase type 1D (Homo sapiens) (UniProt Q8IU85); conditions: at 0.1 µM
# [24] = molecular target: Calcium/calmodulin-dependent protein kinase type 1D (Homo sapiens) (UniProt Q8IU85); conditions: at 1 µM
# [25] = molecular target: Calcium/calmodulin-dependent protein kinase type II subunit alpha (Homo sapiens) (UniProt Q9UQM7); conditions: at 0.1 µM
# [26] = molecular target: Calcium/calmodulin-dependent protein kinase type II subunit alpha (Homo sapiens) (UniProt Q9UQM7); conditions: at 1 µM
# [27] = molecular target: Calcium/calmodulin-dependent protein kinase type II subunit delta (Homo sapiens) (UniProt Q13557); conditions: at 0.1 µM
# [28] = molecular target: Calcium/calmodulin-dependent protein kinase type II subunit delta (Homo sapiens) (UniProt Q13557); conditions: at 1 µM
# [29] = molecular target: Calcium/calmodulin-dependent protein kinase type IV (Homo sapiens) (UniProt Q16566); conditions: at 0.1 µM
# [30] = molecular target: Calcium/calmodulin-dependent protein kinase type IV (Homo sapiens) (UniProt Q16566); conditions: at 1 µM
# [31] = molecular target: Serine/threonine-protein kinase Chk1 (Homo sapiens) (UniProt O14757); conditions: at 0.1 µM
# [32] = molecular target: Serine/threonine-protein kinase Chk1 (Homo sapiens) (UniProt O14757); conditions: at 1 µM
# [33] = molecular target: Serine/threonine-protein kinase Chk2 (Homo sapiens) (UniProt O96017); conditions: at 0.1 µM
# [34] = molecular target: Serine/threonine-protein kinase Chk2 (Homo sapiens) (UniProt O96017); conditions: at 1 µM
# [35] = molecular target: Death-associated protein kinase 1 (Homo sapiens) (UniProt P53355); conditions: at 0.1 µM
# [36] = molecular target: Death-associated protein kinase 1 (Homo sapiens) (UniProt P53355); conditions: at 1 µM
# [37] = molecular target: Serine/threonine-protein kinase DCLK2 (Homo sapiens) (UniProt Q8N568); conditions: at 0.1 µM
# [38] = molecular target: Serine/threonine-protein kinase DCLK2 (Homo sapiens) (UniProt Q8N568); conditions: at 1 µM
# [39] = molecular target: MAP kinase-activated protein kinase 2 (Homo sapiens) (UniProt P49137); conditions: at 0.1 µM
# [40] = molecular target: MAP kinase-activated protein kinase 2 (Homo sapiens) (UniProt P49137); conditions: at 1 µM
# [41] = molecular target: MAP kinase-activated protein kinase 3 (Homo sapiens) (UniProt Q16644); conditions: at 0.1 µM
# [42] = molecular target: MAP kinase-activated protein kinase 3 (Homo sapiens) (UniProt Q16644); conditions: at 1 µM
# [43] = molecular target: Serine/threonine-protein kinase MARK1 (Homo sapiens) (UniProt Q9P0L2); conditions: at 0.1 µM
# [44] = molecular target: Serine/threonine-protein kinase MARK1 (Homo sapiens) (UniProt Q9P0L2); conditions: at 1 µM
# [45] = molecular target: MAP/microtubule affinity-regulating kinase 3 (Homo sapiens) (UniProt P27448); conditions: at 0.1 µM
# [46] = molecular target: MAP/microtubule affinity-regulating kinase 3 (Homo sapiens) (UniProt P27448); conditions: at 1 µM
# [47] = molecular target: MAP/microtubule affinity-regulating kinase 4 (Homo sapiens) (UniProt Q96L34); conditions: at 0.1 µM
# [48] = molecular target: MAP/microtubule affinity-regulating kinase 4 (Homo sapiens) (UniProt Q96L34); conditions: at 1 µM
# [49] = molecular target: Maternal embryonic leucine zipper kinase (Homo sapiens) (UniProt Q14680); conditions: at 0.1 µM
# [50] = molecular target: Maternal embryonic leucine zipper kinase (Homo sapiens) (UniProt Q14680); conditions: at 1 µM
# [51] = molecular target: MAP kinase-interacting serine/threonine-protein kinase 1 (Homo sapiens) (UniProt Q9BUB5); conditions: at 0.1 µM
# [52] = molecular target: MAP kinase-interacting serine/threonine-protein kinase 1 (Homo sapiens) (UniProt Q9BUB5); conditions: at 1 µM
# [53] = molecular target: MAP kinase-interacting serine/threonine-protein kinase 2 (Homo sapiens) (UniProt Q9HBH9); conditions: at 0.1 µM
# [54] = molecular target: MAP kinase-interacting serine/threonine-protein kinase 2 (Homo sapiens) (UniProt Q9HBH9); conditions: at 1 µM
# [55] = molecular target: Serine/threonine-protein kinase MARK2 (Homo sapiens) (UniProt Q7KZI7); conditions: at 0.1 µM
# [56] = molecular target: Serine/threonine-protein kinase MARK2 (Homo sapiens) (UniProt Q7KZI7); conditions: at 1 µM
# Sequence of MAP/microtubule affinity-regulating kinase 4 (Homo sapiens) (Q96L34 whole entry): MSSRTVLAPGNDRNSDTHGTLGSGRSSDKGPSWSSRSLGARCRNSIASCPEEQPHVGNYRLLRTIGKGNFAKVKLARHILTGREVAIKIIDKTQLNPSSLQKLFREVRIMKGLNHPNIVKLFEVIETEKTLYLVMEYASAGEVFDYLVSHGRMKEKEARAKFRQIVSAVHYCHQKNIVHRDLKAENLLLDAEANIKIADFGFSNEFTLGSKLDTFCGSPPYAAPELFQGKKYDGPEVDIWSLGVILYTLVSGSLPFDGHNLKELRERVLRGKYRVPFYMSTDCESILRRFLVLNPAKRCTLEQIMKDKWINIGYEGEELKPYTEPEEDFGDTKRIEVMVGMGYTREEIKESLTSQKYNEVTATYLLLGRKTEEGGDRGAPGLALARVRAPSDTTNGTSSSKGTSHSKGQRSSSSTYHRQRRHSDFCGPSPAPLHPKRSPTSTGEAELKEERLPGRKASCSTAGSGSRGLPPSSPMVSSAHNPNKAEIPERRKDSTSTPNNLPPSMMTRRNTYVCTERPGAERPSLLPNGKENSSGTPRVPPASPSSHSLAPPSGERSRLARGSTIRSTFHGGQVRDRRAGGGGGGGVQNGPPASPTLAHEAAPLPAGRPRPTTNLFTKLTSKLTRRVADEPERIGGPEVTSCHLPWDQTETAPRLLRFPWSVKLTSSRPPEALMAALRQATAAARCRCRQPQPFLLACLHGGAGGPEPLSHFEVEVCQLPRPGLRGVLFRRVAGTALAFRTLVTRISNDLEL
# Sequence of Maternal embryonic leucine zipper kinase (Homo sapiens) (Q14680 whole entry, looked up): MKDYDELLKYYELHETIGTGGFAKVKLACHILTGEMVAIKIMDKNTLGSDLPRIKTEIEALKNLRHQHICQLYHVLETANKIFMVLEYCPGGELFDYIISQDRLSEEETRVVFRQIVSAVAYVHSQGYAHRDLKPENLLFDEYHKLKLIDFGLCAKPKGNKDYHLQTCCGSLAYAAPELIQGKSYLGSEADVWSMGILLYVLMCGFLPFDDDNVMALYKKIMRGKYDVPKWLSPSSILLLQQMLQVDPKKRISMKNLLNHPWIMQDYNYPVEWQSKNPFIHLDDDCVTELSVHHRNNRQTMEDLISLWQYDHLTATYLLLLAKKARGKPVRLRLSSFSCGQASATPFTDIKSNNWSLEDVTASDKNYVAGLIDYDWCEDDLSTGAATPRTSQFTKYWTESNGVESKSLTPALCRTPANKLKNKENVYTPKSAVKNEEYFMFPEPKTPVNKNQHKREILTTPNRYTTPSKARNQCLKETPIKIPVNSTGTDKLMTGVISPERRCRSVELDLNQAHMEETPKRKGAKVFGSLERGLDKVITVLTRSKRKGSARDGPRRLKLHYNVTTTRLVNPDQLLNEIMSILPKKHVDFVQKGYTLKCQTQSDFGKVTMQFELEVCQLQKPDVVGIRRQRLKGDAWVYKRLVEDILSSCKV
# Sequence of Calcium/calmodulin-dependent protein kinase type 1D (Homo sapiens) (Q8IU85 whole entry, looked up): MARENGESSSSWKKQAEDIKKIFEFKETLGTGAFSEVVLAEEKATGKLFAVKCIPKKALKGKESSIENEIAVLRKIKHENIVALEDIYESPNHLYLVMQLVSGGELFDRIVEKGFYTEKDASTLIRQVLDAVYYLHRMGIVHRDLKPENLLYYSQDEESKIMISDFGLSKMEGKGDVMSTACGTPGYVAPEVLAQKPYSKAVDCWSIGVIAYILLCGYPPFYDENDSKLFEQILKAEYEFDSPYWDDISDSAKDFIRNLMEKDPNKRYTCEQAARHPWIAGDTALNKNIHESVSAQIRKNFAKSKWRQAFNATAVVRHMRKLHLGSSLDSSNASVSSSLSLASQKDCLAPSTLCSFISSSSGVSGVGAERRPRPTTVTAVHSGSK
# Sequence of Ribosomal protein S6 kinase alpha-3 (Homo sapiens) (P51812 whole entry): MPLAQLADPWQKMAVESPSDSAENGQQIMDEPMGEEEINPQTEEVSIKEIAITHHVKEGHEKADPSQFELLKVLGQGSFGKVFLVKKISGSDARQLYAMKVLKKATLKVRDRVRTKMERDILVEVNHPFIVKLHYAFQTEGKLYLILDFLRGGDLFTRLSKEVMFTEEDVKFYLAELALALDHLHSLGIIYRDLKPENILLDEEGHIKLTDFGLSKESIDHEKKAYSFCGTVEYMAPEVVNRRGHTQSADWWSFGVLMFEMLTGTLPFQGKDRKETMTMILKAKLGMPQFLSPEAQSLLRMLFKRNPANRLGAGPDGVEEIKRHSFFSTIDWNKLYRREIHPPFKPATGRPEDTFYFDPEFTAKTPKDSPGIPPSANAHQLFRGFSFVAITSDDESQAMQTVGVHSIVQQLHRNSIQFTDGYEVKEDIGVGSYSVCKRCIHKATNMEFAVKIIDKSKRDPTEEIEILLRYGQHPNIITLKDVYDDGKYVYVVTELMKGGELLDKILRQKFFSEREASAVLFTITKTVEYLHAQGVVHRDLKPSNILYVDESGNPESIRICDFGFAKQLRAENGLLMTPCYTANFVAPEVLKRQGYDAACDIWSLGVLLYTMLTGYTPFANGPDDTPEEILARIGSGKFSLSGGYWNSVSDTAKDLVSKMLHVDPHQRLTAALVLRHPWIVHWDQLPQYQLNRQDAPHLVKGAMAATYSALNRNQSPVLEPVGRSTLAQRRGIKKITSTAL
# Sequence of Ribosomal protein S6 kinase alpha-6 (Homo sapiens) (Q9UK32 whole entry): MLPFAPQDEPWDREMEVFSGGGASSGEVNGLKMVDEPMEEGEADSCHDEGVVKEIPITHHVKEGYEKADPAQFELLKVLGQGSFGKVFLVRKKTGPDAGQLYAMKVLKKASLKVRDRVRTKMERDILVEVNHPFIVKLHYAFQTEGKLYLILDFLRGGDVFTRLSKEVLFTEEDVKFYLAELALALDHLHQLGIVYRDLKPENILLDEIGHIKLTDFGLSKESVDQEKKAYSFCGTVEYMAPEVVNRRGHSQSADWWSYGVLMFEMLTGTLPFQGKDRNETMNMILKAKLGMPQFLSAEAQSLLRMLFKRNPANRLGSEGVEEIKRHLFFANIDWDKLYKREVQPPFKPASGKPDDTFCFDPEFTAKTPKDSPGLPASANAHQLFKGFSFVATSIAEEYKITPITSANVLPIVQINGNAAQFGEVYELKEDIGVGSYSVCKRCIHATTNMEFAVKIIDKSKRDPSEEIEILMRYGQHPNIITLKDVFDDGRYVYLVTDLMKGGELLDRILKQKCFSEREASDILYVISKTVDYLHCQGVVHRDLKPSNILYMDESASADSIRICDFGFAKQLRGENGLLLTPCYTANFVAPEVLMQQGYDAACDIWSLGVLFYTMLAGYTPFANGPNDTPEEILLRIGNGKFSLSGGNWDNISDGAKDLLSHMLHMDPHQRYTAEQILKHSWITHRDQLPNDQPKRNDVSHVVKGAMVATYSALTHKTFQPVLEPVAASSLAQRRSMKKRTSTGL
# Sequence of Serine/threonine-protein kinase BRSK1 (Homo sapiens) (Q8TDC3 whole entry): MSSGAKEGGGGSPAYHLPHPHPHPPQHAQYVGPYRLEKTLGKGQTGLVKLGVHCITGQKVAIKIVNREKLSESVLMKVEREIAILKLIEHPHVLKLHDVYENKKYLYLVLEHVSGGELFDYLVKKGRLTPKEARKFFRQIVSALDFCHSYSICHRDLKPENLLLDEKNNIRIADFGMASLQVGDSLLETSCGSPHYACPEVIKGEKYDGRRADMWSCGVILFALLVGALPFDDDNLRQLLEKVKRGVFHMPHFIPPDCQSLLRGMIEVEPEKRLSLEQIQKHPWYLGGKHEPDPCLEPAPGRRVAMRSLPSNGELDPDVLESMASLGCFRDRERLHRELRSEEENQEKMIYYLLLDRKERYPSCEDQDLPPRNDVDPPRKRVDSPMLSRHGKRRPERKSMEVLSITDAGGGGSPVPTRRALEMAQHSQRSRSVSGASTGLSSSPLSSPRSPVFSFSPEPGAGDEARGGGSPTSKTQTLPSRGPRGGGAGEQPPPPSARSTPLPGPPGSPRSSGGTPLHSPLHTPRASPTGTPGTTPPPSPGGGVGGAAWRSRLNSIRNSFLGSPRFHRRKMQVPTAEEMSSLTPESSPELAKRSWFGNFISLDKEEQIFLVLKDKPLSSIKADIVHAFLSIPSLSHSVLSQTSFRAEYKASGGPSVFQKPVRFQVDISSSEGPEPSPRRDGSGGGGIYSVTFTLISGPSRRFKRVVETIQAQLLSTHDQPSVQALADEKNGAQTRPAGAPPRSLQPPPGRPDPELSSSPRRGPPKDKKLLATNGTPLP
# Sequence of Serine/threonine-protein kinase Sgk1 (Homo sapiens) (O00141 whole entry): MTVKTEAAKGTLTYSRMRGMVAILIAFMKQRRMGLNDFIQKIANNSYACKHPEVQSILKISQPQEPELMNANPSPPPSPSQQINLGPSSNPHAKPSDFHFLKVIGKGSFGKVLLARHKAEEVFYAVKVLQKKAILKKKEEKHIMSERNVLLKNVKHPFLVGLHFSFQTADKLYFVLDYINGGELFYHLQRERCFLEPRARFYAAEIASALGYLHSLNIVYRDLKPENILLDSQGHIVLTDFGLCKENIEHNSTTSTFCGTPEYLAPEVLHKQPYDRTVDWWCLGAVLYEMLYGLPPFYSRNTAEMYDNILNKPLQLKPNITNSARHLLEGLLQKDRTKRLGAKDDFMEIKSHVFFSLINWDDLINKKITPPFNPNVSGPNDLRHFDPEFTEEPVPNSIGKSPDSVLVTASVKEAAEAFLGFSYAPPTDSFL
# Sequence of Serine/threonine-protein kinase Sgk2 (Homo sapiens) (Q9HBY8 whole entry): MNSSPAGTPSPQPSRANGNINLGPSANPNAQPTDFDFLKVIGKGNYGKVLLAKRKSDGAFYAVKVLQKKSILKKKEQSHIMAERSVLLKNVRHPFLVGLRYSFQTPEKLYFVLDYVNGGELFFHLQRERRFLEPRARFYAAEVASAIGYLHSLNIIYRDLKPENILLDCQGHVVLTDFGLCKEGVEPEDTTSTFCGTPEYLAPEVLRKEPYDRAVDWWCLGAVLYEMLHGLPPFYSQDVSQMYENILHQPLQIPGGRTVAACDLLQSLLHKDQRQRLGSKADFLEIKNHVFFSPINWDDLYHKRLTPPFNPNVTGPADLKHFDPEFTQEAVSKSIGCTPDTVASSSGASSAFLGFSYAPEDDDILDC
smiles,measurement,setting,value
CNC(=O)Oc1cc(C)c(/C=C/c2cncc(C(=O)NC)c2)c(C)c1,inhibition,[1],1.05%
same,inhibition,[2],3.39%
same,inhibition,[3],1.4%
same,inhibition,[4],3.44%
same,inhibition,[5],1.15%
same,inhibition,[6],2.66%
same,inhibition,[7],3.01%
same,inhibition,[8],0.19%
same,inhibition,[9],1.73%
same,inhibition,[10],0.22%
same,inhibition,[11],1.34%
same,inhibition,[12],0.65%
same,inhibition,[13],2.14%
same,inhibition,[14],0.11%
same,inhibition,[15],-0.38%
same,inhibition,[16],2.44%
same,inhibition,[17],-1.06%
same,inhibition,[18],4.07%
same,inhibition,[19],2.89%
same,inhibition,[20],12%
same,inhibition,[21],1.79%
same,inhibition,[22],7.68%
same,inhibition,[23],0.95%
same,inhibition,[24],2.36%
same,inhibition,[25],3.17%
same,inhibition,[26],4.72%
same,inhibition,[27],4.03%
same,inhibition,[28],5.12%
same,inhibition,[29],1.23%
same,inhibition,[30],0.1%
same,inhibition,[31],-2.68%
same,inhibition,[32],-3.25%
same,inhibition,[33],-3.08%
same,inhibition,[34],0.64%
same,inhibition,[35],-4.67%
same,inhibition,[36],-3.09%
same,inhibition,[37],1.08%
same,inhibition,[38],-1.11%
same,inhibition,[39],-2.03%
same,inhibition,[40],-2.01%
same,inhibition,[41],-3.36%
same,inhibition,[42],-4.16%
same,inhibition,[43],1.32%
same,inhibition,[44],0.49%
same,inhibition,[45],3.32%
same,inhibition,[46],5.19%
same,inhibition,[47],0.21%
same,inhibition,[48],0.46%
same,inhibition,[49],1.41%
same,inhibition,[50],3.48%
same,inhibition,[51],5.31%
same,inhibition,[52],30.7%
same,inhibition,[53],3.17%
same,inhibition,[54],25.1%
same,inhibition,[55],-0.87%
same,inhibition,[56],0.31%
